Laboratory results reported in PubChem BioAssay.
Active and inactive are the calls of the source.

Tests used:
[1] = tested on: Plasmodium falciparum Sir2 (PF13_0152, Sir2A); assay: Plasmodium falciparum Sir2A binding compounds – biochemical, small-molecule microarray, 635 nm fluorescence, primary screen (AID 1098); conditions: fluorescence 635 nm, higher = more signal;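 also: score merges spot fluorescence intensity with its signal-to-noise ratio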
[2] = probe aDKK1 binding to arrayed compounds – biochemical, biotinylated probe, 635/667 nm fluorescence, primary screen (AID 1099); conditions: small-molecule microarray, higher = more signal;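 also: score merges 667nm spot fluorescence with signal to noise across triplicate slides; reference of the scale not given here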
[3] = probe aCHRDL2 binding to arrayed compounds – biochemical, biotinylated probe, 635/667 nm fluorescence, primary screen (AID 1100); conditions: small-molecule microarray, higher = more signal
[4] = change in splice reporter luminescence, either direction, cell-based, HEK293, spliceosome inhibition project, primary screen (AID 1101); conditions: HEK293 splicing luciferase reporter, 24 h, higher = more signal, called active from +8 up or from −8 down;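 also: HEK293 cells carrying a splicing-competent luciferase reporter gene; test concentration not given here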
[5] = biological target: Fibroblast growth factor 10 (Homo sapiens) (UniProt O15520); assay: compounds binding fibroblast growth factor 10 – biochemical, small-molecule microarray, 635 nm fluorescence, primary screen (AID 1102); conditions: FGF10 binding, fluorescence 635 nm, higher = more signal
[6] = tested on: glycogen synthase kinase-3 (GSK3A per assay name; protocol says GSK3B); assay: compounds binding glycogen synthase kinase-3 – biochemical, small-molecule microarray, 635 nm fluorescence, GSK3A, primary screen (AID 1103); conditions: fluorescence 635 nm, higher = more signal; also: the record names both GSK3A and GSK3B
[7] = biological target: Epidermal growth factor receptor (Homo sapiens) (UniProt P00533); assay: compounds binding epidermal growth factor receptor – biochemical, small-molecule microarray, 635 nm fluorescence, primary screen (AID 1104); conditions: EGFR binding, higher = more signal;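 also: score merges 667 nm emission intensity with spot signal to noise over triplicate slides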
[8] = biological target: Follistatin-related protein 3 (Homo sapiens) (UniProt O95633); assay: compounds binding follistatin-related protein 3 – biochemical, small-molecule microarray, 635 nm fluorescence, primary screen (AID 1105); conditions: FSTL3 binding, higher = more signal;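 also: score merges emission near 667 nm and signal to noise per printed spot across three slides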
[9] = biological target: Dickkopf-related protein 1 (Homo sapiens) (UniProt O94907); assay: small molecules binding DKK1 protein – biochemical, small-molecule microarray, 635 nm fluorescence scan, primary screen (AID 1106); conditions: higher = more signal;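 also: score merges emission near 667 nm with signal to noise over three replicate slides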
[10] = tested on: Inhibin beta A chain (activin A); assay: small molecules binding activin A – biochemical, small-molecule microarray, 635 nm fluorescence scan, primary screen (AID 1107); conditions: INHBA, higher = more signal;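 also: mouse activin A protein probed at 4.33 µg/mL on printed slides; score merges bound-protein fluorescence near 667 nm with spot signal-to-noise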

Follistatin-related protein 3 (Homo sapiens), sequence (O95633 whole entry, looked up): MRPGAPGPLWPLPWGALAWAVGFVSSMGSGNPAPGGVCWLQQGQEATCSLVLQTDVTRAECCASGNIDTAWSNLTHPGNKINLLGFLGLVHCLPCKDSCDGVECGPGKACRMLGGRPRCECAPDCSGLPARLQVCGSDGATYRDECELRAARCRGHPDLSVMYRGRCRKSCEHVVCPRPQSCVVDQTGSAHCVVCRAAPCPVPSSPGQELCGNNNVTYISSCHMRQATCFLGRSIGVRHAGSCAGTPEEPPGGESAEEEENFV
Epidermal growth factor receptor (Homo sapiens), sequence (P00533 whole entry, looked up): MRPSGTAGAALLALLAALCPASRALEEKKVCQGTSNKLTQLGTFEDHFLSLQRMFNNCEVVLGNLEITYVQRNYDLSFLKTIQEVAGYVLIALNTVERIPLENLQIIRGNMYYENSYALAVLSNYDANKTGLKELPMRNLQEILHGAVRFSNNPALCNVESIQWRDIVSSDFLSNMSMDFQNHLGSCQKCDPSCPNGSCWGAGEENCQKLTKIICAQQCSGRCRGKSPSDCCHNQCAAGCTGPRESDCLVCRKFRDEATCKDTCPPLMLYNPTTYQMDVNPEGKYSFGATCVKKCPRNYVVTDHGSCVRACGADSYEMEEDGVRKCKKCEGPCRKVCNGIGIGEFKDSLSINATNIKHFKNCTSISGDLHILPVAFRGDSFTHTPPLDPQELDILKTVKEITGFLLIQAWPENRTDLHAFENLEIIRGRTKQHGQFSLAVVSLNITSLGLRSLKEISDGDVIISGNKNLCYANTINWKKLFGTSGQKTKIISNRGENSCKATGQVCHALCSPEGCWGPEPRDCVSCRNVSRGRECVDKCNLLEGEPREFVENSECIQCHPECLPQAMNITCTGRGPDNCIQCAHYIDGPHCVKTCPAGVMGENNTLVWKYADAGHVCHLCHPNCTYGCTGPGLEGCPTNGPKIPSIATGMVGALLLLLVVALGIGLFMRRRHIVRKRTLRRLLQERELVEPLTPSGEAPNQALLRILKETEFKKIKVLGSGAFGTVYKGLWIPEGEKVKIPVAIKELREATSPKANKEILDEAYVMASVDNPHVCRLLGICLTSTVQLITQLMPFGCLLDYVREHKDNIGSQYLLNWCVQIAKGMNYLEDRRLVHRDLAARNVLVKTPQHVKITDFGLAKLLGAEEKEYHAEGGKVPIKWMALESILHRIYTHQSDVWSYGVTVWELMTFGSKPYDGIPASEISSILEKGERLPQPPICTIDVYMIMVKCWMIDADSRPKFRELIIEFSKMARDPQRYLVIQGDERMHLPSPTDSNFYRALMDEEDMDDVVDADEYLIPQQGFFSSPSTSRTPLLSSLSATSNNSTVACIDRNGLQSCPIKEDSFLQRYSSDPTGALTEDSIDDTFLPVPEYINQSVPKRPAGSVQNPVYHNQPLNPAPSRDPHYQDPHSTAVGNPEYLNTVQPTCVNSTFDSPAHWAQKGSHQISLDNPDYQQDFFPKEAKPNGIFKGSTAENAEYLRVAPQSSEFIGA
Dickkopf-related protein 1 (Homo sapiens), sequence (O94907 whole entry, looked up): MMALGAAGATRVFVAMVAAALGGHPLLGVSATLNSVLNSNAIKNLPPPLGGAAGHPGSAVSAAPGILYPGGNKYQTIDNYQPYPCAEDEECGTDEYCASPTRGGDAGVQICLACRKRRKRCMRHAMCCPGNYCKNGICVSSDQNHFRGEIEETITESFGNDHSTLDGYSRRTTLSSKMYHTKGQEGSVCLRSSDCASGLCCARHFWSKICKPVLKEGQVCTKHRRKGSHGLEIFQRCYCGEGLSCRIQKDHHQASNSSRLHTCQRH
Fibroblast growth factor 10 (Homo sapiens), sequence (O15520 whole entry, looked up): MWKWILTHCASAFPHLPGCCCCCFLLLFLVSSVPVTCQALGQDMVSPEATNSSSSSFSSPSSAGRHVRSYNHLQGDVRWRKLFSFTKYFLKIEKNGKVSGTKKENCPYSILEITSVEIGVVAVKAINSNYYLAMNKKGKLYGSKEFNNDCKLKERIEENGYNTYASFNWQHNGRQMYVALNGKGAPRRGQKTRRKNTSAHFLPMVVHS

Row | Compound | composite z-score [1] | composite z-score [2] | composite z-score [3] | z-score [4] | composite z-score [5] | composite z-score [6] | composite z-score [7] | composite z-score [8] | composite z-score [9] | composite z-score [10]
1 | CC(C)c1ccc(NN2C(C(O)c3cccc(O)c3)C=CC3C(=O)N(c4ccccc4)C(=O)C32)cc1 (stereo not given) | 0.996 | 0.808 | 0.835 | 0.689 (inactive) | 1.39 | 1.27 | 0.373 | 1.05 | -0.0143 | -0.251
2 | COC(=O)[C@@]1(Cc2ccc(OC)cc2)[C@H]2c3cc(C(=O)N4CCCC4)n(CCc4c[nH]c5cc(F)ccc45)c3C[C@H]2CN1C(=O)c1ccccc1 | 1.31 | 0.185 | 1.19 | -0.332 (inactive) | 0.875 | 1.09 | 0.0022 | 0.988 | -0.0303 | 0.831
3 | O=C(OCCF)C1=CCC(c2cccc(Cl)c2)O1 (stereo not given) | -0.229 | -0.0052 | -0.325 | -0.824 (inactive) | 0.0899 | 0.644 | 0.119 | 0.151 | -0.183 | 0.44
4 | C=CC[C@]1(C(=O)N2CCOCC2)N=C(c2ccc(OCCCO)cc2)O[C@H]1c1ccccc1 | 1.44 | 0.573 | 1.01 | -0.0214 (inactive) | 0.182 | 1.28 | -0.201 | -0.524 | 0.142 | 0.862
5 | CCOC(=O)C[C@H]1[C@H](OC(=O)c2ccc(C(=O)c3ccccc3)cc2)[C@@H](NC(=O)C2CCCCC2)c2cc(OCCCO)ccc2N1C(=O)c1ccccc1 | 0.348 | -0.0675 | -0.0333 | 0.062 (inactive) | 0.398 | 0.628 | 0.122 | 0.165 | 0.126 | 0.559
6 | CC(C)N1C(=O)C[C@@](C(=O)NCc2ccccc2)(c2ccc([N+](=O)[O-])cc2)[C@H]1c1ccc(CO)cc1 | 0.142 | -0.0752 | 0.934 | 0.0798 (inactive) | 0.484 | 0.321 | -0.786 | -0.17 | -0.0781 | 0.0614
7 | CCCCC(CC)C(O)C1C=CC2C(=O)N(c3ccccc3)C(=O)C2N1Nc1ccccc1 (stereo not given) | 0.889 | 0.674 | 0.932 | -0.901 (inactive) | 0.753 | 0.0129 | -0.456 | 1.13 | -0.648 | 1.02
8 | CCOc1cc(C(O)C2C=CC3C(=O)N(c4ccccc4)C(=O)C3N2Nc2ccc([N+](=O)[O-])cc2)ccc1O (stereo not given) | 1.33 | -0.0703 | -0.129 | -0.214 (inactive) | 0.575 | 0.757 | 0.317 | 0.429 | 0.0577 | 0.199
9 | COCC1=C2[C@@H](CCc3ccccc3)OB(O)C[C@@H]2[C@@H]2C(=O)N(Cc3ccccc3)C(=O)[C@@H]2C1 | 0.174 | -0.143 | -0.188 | 0.161 (inactive) | 0.628 | 0.197 | 0.388 | 0.191 | 0.249 | 0.728
10 | N#Cc1ccc(NN2C(C(O)C3CCCCC3)C=CC3C(=O)N(c4ccccc4)C(=O)C32)cc1 (stereo not given) | 0.908 | 0.458 | 0.811 | 1.23 (inactive) | 1.09 | 1.3 | -0.0355 | 1.28 | -0.547 | 0.249
11 | CC(C)=CCCC(C)=CC(O)C1C=CC2C(=O)N(c3ccccc3)C(=O)C2N1Nc1ccccc1 (stereo not given) | 1.36 | 1.21 | 0.997 | 1.18 (inactive) | 1.05 | 0.978 | 0.251 | 1.38 | 0.113 | 1.06
12 | O=C(CS)NCCCCCCNC(=O)[C@H]1C[C@H]2C(=O)N3CCC[C@H]3C(=O)N2[C@H]1c1cccc(OCCO)c1 | 1.86 | -0.037 | -0.109 | 0.5 (inactive) | 1.08 | 1.34 | 0.543 | 0.575 | 0.904 | 0.683
13 | CC(C)C[C@@H]1NC(=O)[C@@H]2C[C@H](C(=O)NCCCCCC[N+](C)(C)C)[C@H](c3ccc(O)cc3)N2C1=O | 1.38 | 0.026 | 0.0989 | 0.00513 (inactive) | 0.623 | 1.21 | 0.29 | 0.706 | 0.977 | 0.987
14 | O=C1OCCC=C[C@H]2OC34C=CCN(Cc5ccccc5)C(=O)[C@H]3N(CCCCCCO)C(=O)[C@@H]4C12 (stereo not given in full) | 1.61 | -0.189 | 0.33 | -0.205 (inactive) | -1.26 | -0.578 | -0.83 | -0.435 | -1.38 | -0.597
15 | CCOC(=O)C[C@H]1[C@H](OC(=O)c2ccccc2-c2ccccc2)[C@@H](NC(=O)c2ccc3ccccc3c2)c2cc(OCCCO)ccc2N1C(=O)c1ccc2ccccc2n1 | -0.0144 | -0.228 | -0.154 | 0.411 (inactive) | 0.533 | 0.119 | 0.289 | 0.521 | -0.0224 | 0.282
16 | CO[C@H]1O[C@H](CO)[C@@H](OC(=O)Nc2ccc3c(c2)OCO3)[C@H](OC(=O)Nc2ccccc2)[C@H]1OC(=O)Nc1ccccc1 | 1.48 | 0.132 | 0.398 | 1.89 (inactive) | 0.892 | 1.29 | -0.0701 | 0.848 | 0.295 | 0.395
17 | CC(=O)NCCCC[C@@H]1NC(=O)[C@@H]2C[C@H](C(=O)NCCCCCCNC(=O)CS)[C@H](c3ccc(O)cc3)N2C1=O | 1.18 | -0.194 | 0.52 | 0.584 (inactive) | -0.37 | -0.0984 | -0.755 | -0.353 | -0.233 | -0.989
